Inconclusive results are not listed. Calls of active or inactive are those of the source. Calls follow the shape of the dose curve; as a rule, active = well fitted inhibition curve with a large enough effect; inconclusive = small, poorly fitted or top-dose-only effect; inactive = no such curve, though single readings can be large or run the other way.
Assay: Acumen qHTS Assay for Inhibitors of the mTORC1 Signaling Pathway in MEF (Tsc2-/-, p53-/-) Cells: Hit Validation;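 also: phospho-rpS6 Ser235/236 immunofluorescence normalized to propidium iodide cell count; nearly all actives have a fitted effect of over 65% in size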;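 as to activity change, negative = inhibition: cells exposed to compound for 24 hours; plate controls were DMSO for no effect and 7.5 nM rapamycin control for full effect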
Conditions: Acumen imaging; activity change, negative = inhibition: at 37.3 µM (top of the series)
Potency is read from the fitted curve at half-maximal effect.

Row | Structure (SMILES) | Potency | activity change, negative = inhibition [%]
1 | CCOc1cc(-c2nnc(SCC(=O)NCc3ccccc3)nc2-c2ccc(OC)c(OCC)c2)ccc1OC | 2.07 µM (active) | –
2 | COc1cccc(-c2nnc3sc(CN4CCCCC4)cn23)c1 | 1.04 µM (active) | –
3 | Cc1nn(CC(=O)N2CCN(c3ccccc3F)CC2)c(=O)c2cccn12 | – | 2.89
4 | CCCCOc1cccc(C(=O)N(Cc2cccs2)c2ccc(OC)cc2)c1 | 16.5 µM (active) | –
5 | COc1ccc(C2=NS(=O)(=O)N(C)C(C(=O)Nc3ccc(OC(F)(F)F)cc3)=C2)cc1 | – | 2.76
6 | O=C(NC1CCCCC1)/C(=C/c1ccc(Cl)cc1)NC(=O)c1ccccc1 | – | -5.63
7 | CC(C)c1nnc(NC(=O)c2nc(S(=O)(=O)Cc3ccccc3)ncc2Cl)s1 | – | -86.2
8 | O=C(Nc1ccc2oc(-c3ccc4ccccc4c3)nc2c1)c1cc(Br)ccc1Cl | 9.27 µM (active) | –
9 | Cc1cccc(C(=O)Nc2c(C(=O)NCc3ccc(Cl)cc3)sc3nc(C)cc(C)c23)c1 | – | -92.4
10 | COc1cc(C(=O)Nc2ccc(NC(=O)c3ccc(C(C)(C)C)cc3)cc2)cc(OC)c1OC | 10.4 µM (active) | –
11 | CS(=O)(=O)CCNCc1ccc(-c2ccc3ncnc(Nc4ccc(OCc5cccc(F)c5)c(Cl)c4)c3c2)o1 | – | 5.21
12 | COc1ccc(-c2[nH]nc3nc(-c4cc(OC)c(OC)c(OC)c4)cc(C(=O)O)c23)cc1 | – | 15.4
13 | COc1cc(C(=O)NC(c2ccccc2Cl)c2cc(Cl)c3cccnc3c2O)cc(OC)c1OC (configuration not stated) | 2.33 µM (active) | –
14 | COc1ccc(-c2ccc(CCC(=O)O)n2-c2ccccc2O)cc1 | – | -2.33
15 | CCCCOc1ccccc1C1CC(=O)Nc2ccc3ccccc3c21 (configuration not stated) | – | -10.2
16 | CCCS(=O)(=O)c1ncc(Cl)c(C(=O)Nc2c(C(=O)Nc3ccccc3)oc3ccccc23)n1 | 0.585 µM (active) | –
17 | COc1ccc(NC(=O)c2c(C)oc3ccc(O)c(CN4CCCC(C)C4)c23)cc1Cl (configuration not stated) | 9.27 µM (active) | –
18 | Cc1ccc(CN2C(=O)C(O)(CC(=O)c3ccc(C)cc3)c3ccccc32)cc1 (configuration not stated) | 4.65 µM (active) | –
19 | CCOC(=O)C(Cc1c[nH]c2ccccc12)NC(=O)COc1ccc(Cl)cc1 (configuration not stated) | – | -4.4

Row | Structure (SMILES) | Potency | activity change, negative = inhibition [%]
20 | CN1CCN(C(CNC(=O)C(=O)Nc2cccc(Cl)c2)c2ccc3c(c2)OCO3)CC1 (configuration not stated) | – | -4.53
21 | Cc1ccc(C)c(N2CCN(CCCNC(=O)Nc3ccc(Cl)cc3)CC2)c1 | – | -77
22 | COc1ccc(NS(=O)(=O)c2ccc(-n3cccn3)cc2)cc1OC | – | -78.8
23 | CCCCN(C)CCNC(=O)C1CCN(c2nc3ccc(CC)cc3s2)CC1 | – | -90.7
24 | O=C(CC(NCc1cccnc1)C(=O)O)Nc1ccc(O)cc1 (configuration not stated) | – | 5.37
25 | Cc1ccc(-c2nnc(Nc3ccc(O)cc3)c3ccccc23)cc1S(=O)(=O)N1CCCCC1 | – | -11.6
26 | COc1ccc(N(Cc2ccccc2)C(=O)c2nc(S(C)(=O)=O)ncc2Cl)cc1 | 1.85 µM (active) | –
27 | CCOC(=O)c1c(C)[nH]c(CCC(=O)NCCCN2CCN(c3cc(C)ccc3C)CC2)c1C | 16.5 µM (active) | –
28 | O=c1c(-c2cc(-c3ccc(F)cc3)nc3c2COc2ccc(Cl)cc2-3)coc2ccc(F)cc12 | – | 7.23
29 | CCOc1ccc(CNC(=O)c2ccccc2NC(=O)c2nsc3ccccc23)cc1 | – | -112
30 | COc1ccc(-c2cc(C(F)(F)F)nc(S(C)(=O)=O)n2)cc1 | – | -88.8
31 | Cc1ccc(C(=O)c2cn(CC(=O)NCc3ccccc3Cl)c3nc(C)ccc3c2=O)cc1 | – | -14.2
32 | COc1ccc(CCNC(=O)C(C)n2nc(C)c3sc4ccccc4c3c2=O)c(OC)c1 (configuration not stated) | – | -17.7
33 | COc1ccc(C2CC(=O)c3c([nH]c(C(=O)OC4CCCCCC4)c3C)C2)cc1OC (configuration not stated) | – | 8.05
34 | CCOc1ccc(Nc2nc(N)c(C(=O)c3ccccc3Cl)s2)cc1 | – | -95
35 | CS(=O)(=O)c1ncc(Cl)c(C(=O)N(Cc2ccc(Cl)cc2)Cc2ccco2)n1 | – | -102
36 | CCCCOc1ccc(CN2C(=O)C(=O)c3cc(Br)cc(C)c32)cc1OC | 4.65 µM (active) | –
37 | CCC(=O)C1=C(c2ccc(F)cc2)N(C(=O)CC)n2cnnc2S1 | – | -29.5
